Molecules are shown by their SMILES. Inconclusive results are not listed. A call without a number means that no potency is given here. Calls of active or inactive are those of the source. The call rests on the fitted dose curve; in most records, active means well fitted cell-killing curve with a large enough effect in the repeat runs; inconclusive means weak or mixed curves, or effect the other way; inactive means no such curve, though single readings can be large or run the other way.

This test can be described thus: qHTS assay to identify small molecule agonists of the vitamin D receptor (VDR) signaling pathway - cell viability counter screen (AID 743224). Further: nearly all actives have a fitted effect of over 50% in size. Particulars: VDR-bla HEK293T viability, CellTiter-Glo luminescence, 16 h; series mostly up to 62.6 µM. The source says: U.S. Tox21 Program National Center for Advancing Translational Sciences [NCATS] NIH Chemical Genomics Center [NCGC] U.S. Environmental Protection Agency [EPA] National Institutes of Environmental Health Sciences [NIEHS] National Toxicology Program [NTP] U.S. Food and Drug Administration [FDA] Tox21 Assay Overview: The vitamin D receptor (VDR), a member of nuclear hormone receptor superfamily, plays a critical role in calcium homeostasis and bone metabolism. It is also involved in cell differentiation and growth, and thrombogenicity. […] The cytotoxicity of the Tox21 compound library against the VDR-bla cell line was tested in parallel by measuring the cell viability using CellTiter-Glo assay (Promega, Madison, WI) in the same wells.
Tox21 Assay Protocol Summary: VDR-bla cells were dispensed at 2,000 cells/6 uL/well into black wall/clear-bottom 1536-well plates using a Multidrop Combi (Thermo Fisher Scientific, Waltham, MA) dispenser. After the assay plates were incubated at a 37C and 5% CO2 for 4 h, 23 nL of compounds dissolved in DMSO, positive controls or DMSO only was transferred to the assay plate by a Pintool station (Kalypsys, San Diego, CA). The plates were incubated at 37C and 5% CO2 for 16 h. After 1 uL of LiveBLAzerTM B/G FRET substrate was added using a Bioraptr Flying Reagent Dispenser (FRD) workstation (Beckman Coulter, Indianapolis, IN, USA), the plates were incubated at room temperature for 2 h, and fluorescence intensity was measured by an Envision plate reader (PerkinElmer, Shelton, CT). For cell viability readout that measures cytotoxicity, 3 ul/well of CellTiter-Glo reagent was added into the assay plates using a FRD. After 30 min incubation at room temperature, the luminescence intensity in the plates was measured using a ViewLux (PerkinElmer) plate reader.
For the molecule `O=C(O)C(F)(F)C(F)(F)C(F)(F)C(F)(F)C(F)(F)C(F)(F)F`, the Potency entry was “inactive”.

With `CNC(=O)Oc1ccccc1C(C)C`, the Potency result was “inactive”.

Consider `CCCN1CCC[C@@H]2Cc3nc(N)ncc3C[C@H]21`, for which the Potency result is “inactive”.

Regarding `C=C(Cl)CCl`, the Potency entry is “inactive”.

`O=C(Cl)C(Cl)(Cl)Cl`: the Potency entry is “inactive”.

Turning to `COC[C@@H](NC(C)=O)C(=O)NCc1ccccc1`, the Potency entry was “inactive”.

As to `CC(C)(C)c1cc(O)ccc1O`, the Potency entry is “inactive”.

As to `N=C(N)[Se]`, the Potency entry is “inactive”.

Regarding `C=C(Cl)CSC(=S)N(CC)CC`, the Potency entry was “inactive”.

For `CC(C)[N+](C)(CCC(C(N)=O)(c1ccccc1)c1ccccc1)C(C)C`, the Potency result is “inactive”.

For `O=S1(=O)OCCO1`, the Potency entry is “inactive”.

As for `ClCOCCl`, the Potency entry was “inactive”.

`CC(=O)CN(CC(C)=O)N=O`: the Potency result is “inactive”.

As for `CC(Cc1ccccc1)NCCn1cnc2c1c(=O)n(C)c(=O)n2C` (stereo not given), the Potency entry is “inactive”.

`CCOP(=S)(OCC)SCCl`: the Potency entry was “inactive”.

As for `CS(=O)(=O)Cl`, the Potency result is “inactive”.

In the case of `CCCCS(=O)(=O)Cl`, the Potency entry was “inactive”.

With `CCN[C@H](C)Cc1cccc(C(F)(F)F)c1`, the Potency result is “inactive”.

For `O=C(O)CBr`, the Potency result is “inactive”.

Take `O=CCCl`: the Potency result was “inactive”.

On to `COC(=O)[C@@H](N)CCCN/C(N)=N/[N+](=O)[O-]`, for which the Potency entry was “inactive”.

For the molecule `CCC1(c2ccccc2)C(=O)N(COC)C(=O)N(COC)C1=O`, the Potency entry is “inactive”.

Consider `[O-][Br+2]([O-])O`, for which the Potency result was “inactive”.

As for `O=C(Cl)CCl`, the Potency result is “inactive”.

Take `N#CC(Br)(Br)C(N)=O`: the Potency entry was “inactive”.

As for `N#CN`, the Potency entry was “inactive”.

Consider `CCCCCCC(=O)CCCCCC/C=C/C[C@@H](O)[C@H](O)[C@@](N)(CO)C(=O)O`, for which the Potency result is “inactive”.

On to `CC1NCCOC1c1ccccc1` (stereo not given), for which the Potency entry is “inactive”.

Regarding `OCC(Cl)CCl` (stereo not given), the Potency result is “inactive”.

`COC1=CC(=O)O[C@@H](/C=C/c2ccccc2)C1`: the Potency result was “inactive”.

For the molecule `CON(C)C(=O)Nc1ccc(Br)c(Cl)c1`, the Potency entry is “inactive”.

Take `NNC(N)=O`: the Potency entry was “inactive”.

Regarding `C1CN2CCC1CC2`, the Potency entry is “inactive”.

As for `CCc1ccc(C2CCNCC2)cc1`, the Potency result is “inactive”.

For the molecule `C#CC(C)(C)O`, the Potency entry was “inactive”.

As to `CCOC(=O)N(C)N=O`, the Potency entry is “inactive”.

For the molecule `O=C(Cl)C(Cl)Cl`, the Potency result is “inactive”.

On to `C=C1CC[C@@]2(O)[C@H]3Cc4ccc(O)c5c4[C@@]2(CCN3CC2CC2)[C@H]1O5`, for which the Potency result was “inactive”.

For the molecule `C=CCN1CC[C@]23CCCC[C@H]2[C@H]1Cc1ccc(O)cc13`, the Potency entry is “inactive”.

Turning to `CCN(CCO)CCO`, the Potency result is “inactive”.

These data come from PubChem BioAssay (Tox21).
